In PubChem BioAssay (EPA / NIEHS):
Results filed as inconclusive are left out. The source made the active and inactive calls. Rule for the calls: active = hit-call score of the fitted dose curve at least 0.9, where 1 is the maximum; inconclusive = response in the unintended direction; inactive = score below 0.9.

How the values were obtained:
[1] = VALA_TUBHUV_Agonist_CellCount: Viability Assessment in the VALA Sciences human Umbilical Vein Endothelial Tubule Formation (TUBHUV) Agonism Assay (AID 2284309)
In short: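 HUVEC co-cultured 1:3 with HDF for 3 days in 10 ng/ml VEGF, then compounds added in VEGF medium for a further 3 days (72 h). Nuclear-stain/CD31 imaging cell count. Positive-direction fit versus 0.1% DMSO vehicle.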

[2] = VALA_TUBIPS_Agonist_TubuleLength: VALA Sciences human iPS-derived Endothelial Tubule Formation (TUBIPS) Agonism Assay (AID 2284311)
In short: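 Human iPS-derived endothelial cells were exposed to compound for 72 h. Tubule formation was imaged by high-content fluorescence and scored as gain of signal relative to DMSO vehicle (agonist mode).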

[3] = VALA_TUBIPS_Antagonist_TubuleLength: VALA Sciences human iPS-derived Endothelial Tubule Formation (TUBIPS) Antagonist Assay (AID 2284313)
In short: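 Cells grown 3 days with 10 ng/ml VEGF, then exposed to compounds in VEGF medium for another 3 days. After fixation, nuclear stain and CD31 immunofluorescence imaging gave mean total tubule length against 0.1% DMSO; suramin (100 uM) inhibition control.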

[4] = VALA_MIGHUV2_WoundArea: VALA Sciences human Umbilical Vein Endothelial Cell Migration (MIGHUV) Assay, Area of Scratch Wound after Recovery (AID 2284316)
In short: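 HUVEC seeded at 9000 cells/well, scratched after 24 h; test chemical added within 30 min, 6-point concentration response in triplicate (0.1% DMSO vehicle). After 24 h wound recovery, cells fixed and Hoechst-stained nuclei in wound area imaged; Cytochalasin D reference control.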

Measured: outcome

O=C(CCCN1CCC(O)(c2ccc(Cl)cc2)CC1)c1ccc(F)cc1
inactive: all assays above
